Source: PubChem BioAssay (NCATS)
Records with an inconclusive call do not appear. Where a call stands in place of a potency, no number is given. Calls of active or inactive are those of the source. Calls come from the whole dose curve; as a rule, active = well fitted curve in the direction sought with a large enough effect; inconclusive = small, poorly fitted or top-dose-only effect, or another doubt; inactive = no such curve, though single readings can be large; an effect the other way counts as inactive or inconclusive.
Potency is the fitted concentration of half-maximal effect.

These compounds were tested against Rap guanine nucleotide exchange factor 3 (Homo sapiens) (UniProt O95398) (assay: Confirmatory qHTS for antagonist of cAMP-regulated guanine nucleotide exchange factor 3 (EPAC1) (AID 1645880; note: nearly all actives have a fitted effect of over 55% in size)). Settings: EPAC1 Rap1B-BODIPY-GDP exchange, fluorescence; series mostly up to 115 µM.
Rap guanine nucleotide exchange factor 3 (Homo sapiens), sequence (O95398 whole entry, looked up): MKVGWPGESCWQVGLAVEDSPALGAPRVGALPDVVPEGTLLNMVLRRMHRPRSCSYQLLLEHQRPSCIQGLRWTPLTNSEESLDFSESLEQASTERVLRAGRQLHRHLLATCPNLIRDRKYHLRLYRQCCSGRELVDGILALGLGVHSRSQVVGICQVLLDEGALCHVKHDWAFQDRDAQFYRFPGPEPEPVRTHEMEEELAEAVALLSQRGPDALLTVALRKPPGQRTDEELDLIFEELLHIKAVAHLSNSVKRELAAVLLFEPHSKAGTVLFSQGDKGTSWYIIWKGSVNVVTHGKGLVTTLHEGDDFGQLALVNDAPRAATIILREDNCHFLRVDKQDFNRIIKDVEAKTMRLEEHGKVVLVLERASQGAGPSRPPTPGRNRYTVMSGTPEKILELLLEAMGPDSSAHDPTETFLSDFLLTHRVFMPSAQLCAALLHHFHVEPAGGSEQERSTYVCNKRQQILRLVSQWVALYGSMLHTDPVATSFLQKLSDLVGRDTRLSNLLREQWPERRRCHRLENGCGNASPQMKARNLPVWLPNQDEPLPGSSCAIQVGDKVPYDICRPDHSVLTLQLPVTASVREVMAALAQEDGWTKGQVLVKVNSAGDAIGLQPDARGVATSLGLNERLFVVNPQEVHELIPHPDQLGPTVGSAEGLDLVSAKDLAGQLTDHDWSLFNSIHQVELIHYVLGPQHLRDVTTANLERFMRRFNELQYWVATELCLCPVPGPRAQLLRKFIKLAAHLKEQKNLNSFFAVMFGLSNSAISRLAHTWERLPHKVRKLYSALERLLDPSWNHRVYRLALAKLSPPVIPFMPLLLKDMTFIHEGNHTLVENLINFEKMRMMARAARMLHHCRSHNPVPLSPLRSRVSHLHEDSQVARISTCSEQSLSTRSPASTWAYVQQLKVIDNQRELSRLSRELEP
Outline: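 Nucleotide exchange uses 100 nM EPAC1, 250 nM RAP1B-BODIPY-GDP and 50 uM GDP, with compounds in a concentration-titration series. After 5 min at room temperature, fluorescence (480 nm ex/540 nm em) is read every 5 min for 30 min. Data are normalized to control ATA and DMSO.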
In the case of `Cc1ccc(NC(=O)c2ccc(CN3CC(=O)N4CCCCC4C3=O)cc2)c(C)c1` (configuration not stated), the Potency is reported as “inactive”.
In the case of `O=C1NC(=O)/C(=C/c2ccccn2)S1`, the Potency is reported as “inactive”.
For `Cc1ccc(F)c(NC(=O)/C(C#N)=C(\O)c2ccc(C(C)(C)C)cc2)c1`, the Potency was 8.91 µM (active).
With `N#Cc1c(-c2ccccc2)nc(SCc2ccc(Cl)cc2)[nH]c1=O` the Potency was 33.8 µM (active).
With `CCOC(=O)Cn1c(=O)oc2cc(S(=O)(=O)Nc3c(C)cc(C)cc3C)ccc21` the Potency was “inactive”.
With `COc1ccc(-c2nnc(SCC(=O)c3ccco3)n2-c2ccccc2)cc1` the Potency was “inactive”.
With `O=[N+]([O-])c1cc([N+](=O)[O-])c2nonc2c1Nc1ccc(O)cc1` the Potency was 75.7 µM (active).
For `Cc1ccc(Cl)cc1NC(=O)c1ccccc1OCC(=O)Nc1ccc(Cl)cc1`, the Potency was “inactive”.
For `CCCCCC1CCC(c2ccc(C(N)=O)cc2)CC1` (configuration not stated), the Potency was “inactive”.
For `O=CN(CCN(C=O)CN1CCCCC1)CN1CCCCC1`, the Potency was “inactive”.
For `Cc1ccccc1N(CC(=O)NC1CCCC1)C(=O)c1csnn1`, the Potency was “inactive”.
`COc1cc(OC)c(CNC2CCCCCC2)cc1Br` was tested, and the Potency was “inactive”.
For `COCCN(C)Cc1nc(C(c2ccccc2)c2ccccc2)no1`, the Potency was “inactive”.
For `CCC1CCCCN1CCCNC(=O)c1ccc(CS(=O)(=O)Cc2ccccc2F)o1` (configuration not stated), the Potency was “inactive”.
In the case of `O=C1/C(=C/c2ccc(F)cc2)SC(=S)N1NS(=O)(=O)c1ccccc1`, the Potency is reported as 16.9 µM (active).
`Cc1nc2c(C(=O)NCCC(C)C)c[nH]n2c(=O)c1Cl` was tested, and the Potency was “inactive”.
In the case of `Cc1cnc(C(=O)N(c2ccc(N3CCOCC3)cc2)C2C(=O)Nc3ccccc3N=C2c2ccc(F)cc2)cn1` (configuration not stated), the Potency is reported as “inactive”.
In the case of `COc1ccccc1-n1c(-c2ccccc2)c[n+]2c1CCc1ccccc1-2`, the Potency is reported as “inactive”.
In the case of `Cc1cccc(NC(=O)CN2C(=O)S/C(=C\c3ccc(O)c([N+](=O)[O-])c3)C2=O)c1`, the Potency is reported as 23.9 µM (active).
In the case of `CCOC(=O)C1=CCN(S(=O)(=O)c2ccc(C)cc2)C1c1cccs1` (configuration not stated), the Potency is reported as “inactive”.
`CC1Cc2nc(SCC(=O)NCc3ccccc3)n(Cc3ccccc3)c(=O)c2S1` (configuration not stated) was tested, and the Potency was “inactive”.
With `CCOC(=O)CN1C(=O)c2ccccc2Sc2ncccc21` the Potency was “inactive”.
In the case of `O=C1S/C(=C\c2ccc(O)c([N+](=O)[O-])c2)C(=O)N1c1ccccc1Cl`, the Potency is reported as 75.7 µM (active).

These compounds were tested against Rap guanine nucleotide exchange factor 3 (Homo sapiens) (UniProt O95398) (assay: Confirmatory qHTS for agonist of cAMP-regulated guanine nucleotide exchange factor 3 (EPAC1) (AID 1645881; note: nearly all actives have a fitted effect of over 75% in size)). Settings: EPAC1 Rap1B BODIPY-GDP exchange fluorescence; series mostly up to 154 µM.
For `Cc1nn(CCc2nn[nH]n2)c2nc(-c3ccc(C4CCCCC4)cc3)cc(C(F)(F)F)c12`, the Potency was “inactive”.
For `O=C(NS(=O)(=O)c1ccc2ccc(S(=O)(=O)NCCSc3ccccc3)cc2c1)c1cccc2ccccc12`, the Potency was “inactive”.
For `CCOC(=O)C1CCCN(C(=O)C(C)(C)Oc2ccc(Cl)cc2)C1` (configuration not stated), the Potency was “inactive”.
`O=C(CNC(=O)c1sc2ccccc2c1Cl)Nc1ccccc1F` was tested, and the Potency was “inactive”.
In the case of `CCOc1c(OC)cccc1C1CC(=O)Nc2cc3c(cc21)OCCO3` (configuration not stated), the Potency is reported as “inactive”.
With `Cc1ccc(S(=O)(=O)/N=C2\C=C(Nc3cccc(C(=O)O)c3)C(=O)c3ccccc32)c(C)c1` the Potency was “inactive”.
With `CS/C(N)=N/N=C/c1c(O)ccc2ccccc12` the Potency was “inactive”.
In the case of `CC(=O)c1c(C(C)=O)c(C)n(-c2nc(-c3ccccc3)c(C)s2)c1C`, the Potency is reported as “inactive”.
`CC(C)CNC(=O)c1c(-c2ccccc2)c(-c2ccccc2)nn(C)c1=O` was tested, and the Potency was “inactive”.
With `O=C1CSC2(C(=O)N(Cc3cccc(C(F)(F)F)c3)c3ccccc32)N1c1ccc(F)c(F)c1` (configuration not stated) the Potency was “inactive”.
With `O=[N+]([O-])c1ccc(Cc2ccccn2)c([N+](=O)[O-])c1` the Potency was “inactive”.
In the case of `OCC[n+]1ccc(/C=C/c2c[nH]c3ccccc23)cc1`, the Potency is reported as 56.2 µM (active).
For `COc1ccc(C2c3c(ncn(CCCO)c3=N)Oc3ccc4ccccc4c32)cc1` (configuration not stated), the Potency was “inactive”.
With `CC1(C(=O)O)CCC2(C)CCC3(C)C(=CC(=O)C4C5(C)CCC(=O)C(C)(C)C5CCC43C)C2C1` (configuration not stated) the Potency was “inactive”.
With `C[C@@H](c1ccccc1)N1Cc2ccccc2Oc2cc(Br)ccc2S1(=O)=O` the Potency was “inactive”.
In the case of `COc1ccccc1Oc1ccnc2cc(Cl)ccc12`, the Potency is reported as “inactive”.
`Cc1ccc(NC(=O)c2ccc(CN3CC(=O)N4CCCCC4C3=O)cc2)c(C)c1` (configuration not stated) was tested, and the Potency was “inactive”.
In the case of `O=C1NC(=O)/C(=C/c2ccccn2)S1`, the Potency is reported as “inactive”.
For `Cc1ccc(F)c(NC(=O)/C(C#N)=C(\O)c2ccc(C(C)(C)C)cc2)c1`, the Potency was “inactive”.
In the case of `N#Cc1c(-c2ccccc2)nc(SCc2ccc(Cl)cc2)[nH]c1=O`, the Potency is reported as “inactive”.
For `CCOC(=O)Cn1c(=O)oc2cc(S(=O)(=O)Nc3c(C)cc(C)cc3C)ccc21`, the Potency was “inactive”.
In the case of `COc1ccc(-c2nnc(SCC(=O)c3ccco3)n2-c2ccccc2)cc1`, the Potency is reported as “inactive”.
`O=[N+]([O-])c1cc([N+](=O)[O-])c2nonc2c1Nc1ccc(O)cc1` was tested, and the Potency was “inactive”.
With `Cc1ccc(Cl)cc1NC(=O)c1ccccc1OCC(=O)Nc1ccc(Cl)cc1` the Potency was “inactive”.
`CCCCCC1CCC(c2ccc(C(N)=O)cc2)CC1` (configuration not stated) was tested, and the Potency was “inactive”.
With `O=CN(CCN(C=O)CN1CCCCC1)CN1CCCCC1` the Potency was “inactive”.
For `Cc1ccccc1N(CC(=O)NC1CCCC1)C(=O)c1csnn1`, the Potency was “inactive”.
In the case of `COc1cc(OC)c(CNC2CCCCCC2)cc1Br`, the Potency is reported as “inactive”.
With `COCCN(C)Cc1nc(C(c2ccccc2)c2ccccc2)no1` the Potency was “inactive”.
For `CCC1CCCCN1CCCNC(=O)c1ccc(CS(=O)(=O)Cc2ccccc2F)o1` (configuration not stated), the Potency was “inactive”.
For `O=C1/C(=C/c2ccc(F)cc2)SC(=S)N1NS(=O)(=O)c1ccccc1`, the Potency was “inactive”.
With `Cc1nc2c(C(=O)NCCC(C)C)c[nH]n2c(=O)c1Cl` the Potency was “inactive”.
With `Cc1cnc(C(=O)N(c2ccc(N3CCOCC3)cc2)C2C(=O)Nc3ccccc3N=C2c2ccc(F)cc2)cn1` (configuration not stated) the Potency was “inactive”.
`COc1ccccc1-n1c(-c2ccccc2)c[n+]2c1CCc1ccccc1-2` was tested, and the Potency was “inactive”.
With `Cc1cccc(NC(=O)CN2C(=O)S/C(=C\c3ccc(O)c([N+](=O)[O-])c3)C2=O)c1` the Potency was “inactive”.
`CCOC(=O)C1=CCN(S(=O)(=O)c2ccc(C)cc2)C1c1cccs1` (configuration not stated) was tested, and the Potency was “inactive”.
`CC1Cc2nc(SCC(=O)NCc3ccccc3)n(Cc3ccccc3)c(=O)c2S1` (configuration not stated) was tested, and the Potency was “inactive”.
With `CCOC(=O)CN1C(=O)c2ccccc2Sc2ncccc21` the Potency was “inactive”.
For `O=C1S/C(=C\c2ccc(O)c([N+](=O)[O-])c2)C(=O)N1c1ccccc1Cl`, the Potency was “inactive”.
